Test results: the antibiotic and cytotoxicity screens of Wong et al. (2023)
Out of some 39,000 compounds screened, about 3,300 (8.5%) were called active. Many of the other results were omitted from the sample, so actives are more common in it than they were.

test system: HepG2; assay: cytotoxicity call (relative viability < 0.9); details: 10 µM

SMILES	cytotoxicity call
C[C@H](CO)N1C[C@H](C)[C@H](CN(C)C(=O)NC2CCCCC2)OCCCC[C@H](C)Oc2ccc(NS(=O)(=O)c3cccs3)cc2C1=O	inactive
Cc1noc(C)c1NC(=O)Nc1ccc2c(c1)C(=O)N([C@@H](C)CO)C[C@@H](C)[C@H](CN(C)Cc1ccc(Cl)c(Cl)c1)O2	inactive
C=C[C@H]1[C@H](O[C@H]2O[C@@H](CO)[C@@H](O)[C@@H](O)[C@@H]2O)OC=C(C(=O)OC)[C@H]1CCOC(=O)c1cc(O)c(O)c(O)c1	inactive
C[C@H]1CN([C@@H](C)CO)C(=O)c2cc(NS(=O)(=O)c3cn(C)cn3)ccc2O[C@H]1CN(C)C(=O)Nc1ccc(F)cc1	inactive
Cc1ccc(S(=O)(=O)N(C)C[C@@H]2Oc3ncc(-c4ccncc4)cc3C(=O)N([C@H](C)CO)C[C@H]2C)cc1	inactive
CCOc1ccc(C(=O)Nc2ccc(S(=O)(=O)N3CCCC[C@@H]3c3cccnc3)cc2)cc1OCC	inactive
O=C(C[C@@H]1CC[C@H]2[C@@H](COC[C@@H](O)CN2C(=O)c2ccc(F)cc2)O1)NCCCN1CCOCC1	inactive
C[C@@H]1CN([C@@H](C)CO)C(=O)c2cc(NS(=O)(=O)c3ccc(F)cc3)ccc2O[C@@H](C)CCCCO[C@@H]1CN(C)C(=O)Nc1ccc(F)cc1	inactive
O=C(/C=C/c1cccc(-c2cn(CC[C@@H]3OC(=O)[C@H](Cc4ccccc4)N4CC5=CC(=O)[C@H](C6CC6)[C@H]5[C@H]34)nn2)c1)NO	inactive
Cc1noc(C)c1S(=O)(=O)Nc1ccc2c(c1)C(=O)N([C@@H](C)CO)C[C@@H](C)[C@@H](CN(C)Cc1ccc(Oc3ccccc3)cc1)O2	inactive
C[C@@H]1CN([C@H](C)CO)C(=O)c2c(c3ccccc3n2C)-c2ccccc2CO[C@H]1CN(C)Cc1ccc(C(F)(F)F)cc1	active
C[C@H](CO)N1C[C@H](C)[C@H](CN(C)CC2CC2)Oc2cc(C#Cc3ccccc3F)ccc2S1(=O)=O	active
C[C@@H]1CN([C@H](C)CO)C(=O)c2cccc(NC(=O)C3CCOCC3)c2O[C@@H]1CN(C)Cc1ccc(C(=O)O)cc1	inactive
COc1ccc(S(=O)(=O)N(C)C[C@H]2Oc3cc(-c4ccccc4OC)ccc3S(=O)(=O)N([C@H](C)CO)C[C@H]2C)cc1	active
C[C@H](CO)N1C[C@H](C)[C@H](CN(C)S(=O)(=O)c2ccc3c(c2)OCCCO3)OCc2cnnn2CCCC1=O	inactive
[O-][NH2+]N(CCO)CCO	inactive
COc1cccc(S(=O)(=O)N[C@@H]2C=C[C@H](CC(=O)NC3CCC3)O[C@H]2CO)c1	inactive
C[C@H]1CN([C@@H](C)CO)C(=O)Cc2cc(NC(=O)CCN3CCOCC3)ccc2O[C@H]1CN(C)S(=O)(=O)c1ccccc1	inactive

SMILES	cytotoxicity call
CS(=O)(=O)N1CCN(Cc2cc3nc(-c4cccc5n[nH]cc45)nc(N4CCOCC4)c3s2)CC1	active
Cc1cccn2c(=O)c(-c3nn[nH]n3)cnc12	inactive
C[C@H](CO)N1C[C@H](C)[C@H](CN(C)Cc2ccc(C(F)(F)F)cc2)Oc2c(NS(C)(=O)=O)cccc2C1=O	inactive
Cc1ccc2c(Cl)cc(Cl)c(O)c2n1	inactive
C[C@@H]1CN([C@H](C)CO)C(=O)Cc2cc(NS(=O)(=O)c3ccc(Cl)cc3)ccc2O[C@H]1CN(C)Cc1ccc(-c2ccccc2)cc1	inactive
C=CCOC(=O)[C@@H]1[C@H]2C(=O)O[C@H](c3ccccc3)[C@H](c3ccccc3)N2[C@H](c2ccc(OCCOC(=O)[C@H]3C[C@H]4C(=O)N5CCC[C@H]5C(=O)N4[C@H]3c3ccc(O)cc3)cc2)[C@@]12C(=O)Nc1ccccc12	inactive
CCCCCCc1ccc(O)cc1O.Nc1c2ccccc2nc2ccccc12	active
CCC(=O)N1CCN(c2ccc(-n3c(=O)ccc4cnc5ccc(-c6cnc7ccccc7c6)cc5c43)cc2C(F)(F)F)CC1	active
C[C@@H]1CN([C@H](C)CO)C(=O)Cc2cc(NS(C)(=O)=O)ccc2O[C@@H]1CN(C)Cc1ccc2c(c1)OCO2	inactive
C[C@H](CO)N1C[C@H](C)[C@H](CN(C)Cc2ccc(-c3ccccc3)cc2)Oc2ccc(NS(=O)(=O)c3cccs3)cc2C1=O	inactive
O=C(CCCCCCC(=O)Nc1ccc([C@H]2O[C@@H](CSc3ccccn3)C[C@H](c3ccccc3)O2)cc1)NO	inactive
CC(C)NC(=O)Nc1ccc2c(c1)C(=O)N([C@H](C)CO)C[C@@H](C)[C@H](CN(C)Cc1ccc(Oc3ccccc3)cc1)O2	inactive
C[C@@H]1CN([C@H](C)CO)C(=O)c2cc(NC(=O)NC3CCCCC3)ccc2O[C@H]1CN(C)C(=O)Nc1cccc2ccccc12	inactive
COc1ccc(C(C)=O)c(O)c1	inactive
c1ccc(Cn2c(-c3ccc(OC[C@H](C4CCNCC4)n4c(-c5ccccc5)nc5ccccc54)cc3)nc3ccccc32)cc1	active
CC1(C)SC2C(NC(=O)C(C(=O)[O-])c3ccccc3)C(=O)N2C1C(=O)[O-].[Na+].[Na+] (stereo unspecified)	inactive
CS(=O)(=O)Nc1ccc2c(c1)[C@H]1C[C@@H](CC(=O)NCc3ccc(-c4ccccc4)cc3)O[C@@H](CO)[C@H]1O2	inactive
COC1=C(OC)C(=O)C(CCCCCCCCCCO)=C(C)C1=O	active
